# Of roughly 8,800 targets only a part is listed; those with a hit were picked by preference. About 0.5% of all pairs of compound and target were hits. Unmarked numbers belong to inactive results.
# Legend:
# Assay in all cases: log2 fold change, soluble protein after heating vs DMSO (PISA); higher = thermal stabilisation; K562 lysate, 10 uM; active = over 0.2 and 3.5 SD of the protein, either way, in both replicates (recomputed)
# [1] = compound: Cc1cn(-c2cc(NC(=O)c3ccc(C)c(Nc4nccc(-c5cccnc5)n4)c3)cc(C(F)(F)F)c2)cn1 [nilotinib]
# Outline: (§1)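 K562 pellets were dounce-homogenised in PBS pH 7.4 with 1 mM MgCl2, and the crude extract at 1 mg/mL protein was treated with 10 μM compound for 30 min. Aliquots were heated for 3 min across 48°C-58°C, pooled, and brought to 0.5% NP-40 at 4°C; soluble protein was the supernatant after 21,000xg for 90 min. Soluble protein was quantified by TMTpro 16plex LC-MS/MS with channel sums equalised, and reported as log2 fold change in thermal stability against DMSO controls, with values from duplicates.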
# [2] = compound: Cc1nc(Nc2n[nH]c3c2CN(C(=O)N[C@H](CN(C)C)c2ccccc2)C3(C)C)c2sccc2n1
# Outline: as §1
# [3] = compound: Cc1nc(Nc2ncc(C(=O)Nc3c(C)cccc3Cl)s2)cc(N2CCN(CCO)CC2)n1 [dasatinib]
# Outline: as §1
# [4] = compound: Cc1ncc(-c2ccnc(Nc3ccc(S(C)(=O)=O)cc3)n2)n1C(C)C
# Outline: as §1
# [5] = compound: Cn1cc(-c2ccc3c(c2)CCN3C(=O)Cc2cccc(C(F)(F)F)c2)c2c(N)ncnc21
# Outline: as §1
# [6] = compound: Cn1cc(CNCC2CCN(c3ncc(C(=O)NO)cn3)CC2)c2ccccc21 [quisinostat]
# Outline: as §1
# [7] = compound: Cn1cncc1[C@@](N)(c1ccc(Cl)cc1)c1ccc2c(c1)c(-c1cccc(Cl)c1)cc(=O)n2C [tipifarnib]
# Outline: as §1
# [8] = compound: NC(=O)Nc1cc(-c2cccc(F)c2)sc1C(=O)N[C@H]1CCCNC1
# Outline: as §1
# [9] = compound: NC(=O)c1cnc(N[C@@H]2CCCC[C@@H]2N)nc1Nc1cccc(-n2nccn2)c1
# Outline: as §1
# [10] = compound: NC1(c2ccc(-c3nc4ccn5c(=O)[nH]nc5c4cc3-c3ccccc3)cc2)CCC1
# Outline: as §1
# Chain of UniProt Q15843 (Q15843 whole entry, looked up): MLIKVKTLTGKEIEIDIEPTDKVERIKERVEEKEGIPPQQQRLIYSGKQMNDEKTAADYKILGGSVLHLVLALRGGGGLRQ
# Chain of UniProt O60934 (O60934 whole entry, looked up): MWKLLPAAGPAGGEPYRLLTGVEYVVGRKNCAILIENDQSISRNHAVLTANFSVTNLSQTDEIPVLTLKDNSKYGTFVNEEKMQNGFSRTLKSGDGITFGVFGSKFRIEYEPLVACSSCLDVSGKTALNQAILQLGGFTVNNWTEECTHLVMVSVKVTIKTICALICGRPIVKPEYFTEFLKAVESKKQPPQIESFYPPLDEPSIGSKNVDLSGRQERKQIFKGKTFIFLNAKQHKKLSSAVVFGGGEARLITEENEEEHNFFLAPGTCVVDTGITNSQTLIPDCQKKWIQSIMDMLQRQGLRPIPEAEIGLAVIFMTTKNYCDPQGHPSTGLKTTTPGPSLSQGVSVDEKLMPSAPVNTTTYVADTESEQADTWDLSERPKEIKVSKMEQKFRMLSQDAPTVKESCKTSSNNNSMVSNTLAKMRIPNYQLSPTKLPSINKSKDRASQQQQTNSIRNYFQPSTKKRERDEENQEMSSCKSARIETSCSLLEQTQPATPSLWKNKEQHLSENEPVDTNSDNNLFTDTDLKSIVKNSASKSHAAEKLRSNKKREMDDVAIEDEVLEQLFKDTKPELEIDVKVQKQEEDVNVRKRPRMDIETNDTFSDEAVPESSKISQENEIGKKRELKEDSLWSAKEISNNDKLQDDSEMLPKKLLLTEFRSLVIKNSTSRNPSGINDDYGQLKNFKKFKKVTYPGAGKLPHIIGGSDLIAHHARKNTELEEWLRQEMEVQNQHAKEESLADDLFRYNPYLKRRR
# Chain of UniProt P18440 (P18440 whole entry, looked up): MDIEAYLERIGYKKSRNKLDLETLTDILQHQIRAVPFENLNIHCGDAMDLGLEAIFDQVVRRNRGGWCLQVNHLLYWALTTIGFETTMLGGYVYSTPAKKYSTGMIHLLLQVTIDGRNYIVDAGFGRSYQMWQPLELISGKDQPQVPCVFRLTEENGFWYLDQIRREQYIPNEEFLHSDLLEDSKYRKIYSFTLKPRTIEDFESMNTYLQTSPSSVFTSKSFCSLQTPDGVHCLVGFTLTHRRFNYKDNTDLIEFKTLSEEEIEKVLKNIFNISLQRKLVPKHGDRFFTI
# Chain of UniProt P43246 (P43246 whole entry, looked up): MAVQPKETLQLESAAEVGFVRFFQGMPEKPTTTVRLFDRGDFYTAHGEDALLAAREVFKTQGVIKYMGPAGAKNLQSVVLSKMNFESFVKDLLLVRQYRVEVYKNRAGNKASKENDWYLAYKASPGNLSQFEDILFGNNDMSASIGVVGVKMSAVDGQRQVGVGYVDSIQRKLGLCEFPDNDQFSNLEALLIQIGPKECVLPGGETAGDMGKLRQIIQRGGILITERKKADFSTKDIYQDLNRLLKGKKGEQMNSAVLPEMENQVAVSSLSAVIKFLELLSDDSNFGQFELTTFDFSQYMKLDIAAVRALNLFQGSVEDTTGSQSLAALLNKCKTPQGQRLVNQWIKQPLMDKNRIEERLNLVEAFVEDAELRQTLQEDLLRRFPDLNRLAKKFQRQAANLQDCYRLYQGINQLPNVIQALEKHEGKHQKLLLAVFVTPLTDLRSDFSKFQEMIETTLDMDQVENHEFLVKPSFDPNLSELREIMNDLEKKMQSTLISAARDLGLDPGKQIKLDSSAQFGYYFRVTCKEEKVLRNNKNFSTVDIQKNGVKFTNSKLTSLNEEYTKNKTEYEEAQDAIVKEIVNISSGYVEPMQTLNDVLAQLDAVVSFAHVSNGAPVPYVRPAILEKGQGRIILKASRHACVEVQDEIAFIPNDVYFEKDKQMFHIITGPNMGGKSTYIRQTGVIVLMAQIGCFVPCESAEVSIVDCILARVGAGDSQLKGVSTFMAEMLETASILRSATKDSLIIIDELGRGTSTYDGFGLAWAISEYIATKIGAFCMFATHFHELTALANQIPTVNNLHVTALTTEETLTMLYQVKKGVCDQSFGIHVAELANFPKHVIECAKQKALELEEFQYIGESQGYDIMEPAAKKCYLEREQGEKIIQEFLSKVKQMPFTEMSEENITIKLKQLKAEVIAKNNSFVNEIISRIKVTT
# Chain of UniProt Q9Y6R0 (Q9Y6R0 whole entry, looked up): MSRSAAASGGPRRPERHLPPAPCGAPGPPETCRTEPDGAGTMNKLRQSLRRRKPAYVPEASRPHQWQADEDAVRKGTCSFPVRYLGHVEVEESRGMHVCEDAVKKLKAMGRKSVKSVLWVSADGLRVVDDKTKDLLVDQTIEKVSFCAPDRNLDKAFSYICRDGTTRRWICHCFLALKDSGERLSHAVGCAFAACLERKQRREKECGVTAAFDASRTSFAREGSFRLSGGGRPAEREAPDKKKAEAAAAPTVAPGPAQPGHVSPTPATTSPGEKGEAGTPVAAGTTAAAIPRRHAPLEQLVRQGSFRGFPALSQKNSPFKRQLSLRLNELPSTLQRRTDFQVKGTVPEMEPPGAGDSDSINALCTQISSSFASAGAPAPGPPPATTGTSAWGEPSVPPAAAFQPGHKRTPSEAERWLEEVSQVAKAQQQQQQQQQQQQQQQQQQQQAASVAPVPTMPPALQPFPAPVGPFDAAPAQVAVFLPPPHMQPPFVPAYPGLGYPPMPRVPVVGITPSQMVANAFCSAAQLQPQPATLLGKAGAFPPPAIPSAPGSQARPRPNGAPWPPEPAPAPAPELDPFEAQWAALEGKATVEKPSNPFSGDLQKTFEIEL
# Chain of UniProt Q9NZT2 (Q9NZT2 whole entry, looked up): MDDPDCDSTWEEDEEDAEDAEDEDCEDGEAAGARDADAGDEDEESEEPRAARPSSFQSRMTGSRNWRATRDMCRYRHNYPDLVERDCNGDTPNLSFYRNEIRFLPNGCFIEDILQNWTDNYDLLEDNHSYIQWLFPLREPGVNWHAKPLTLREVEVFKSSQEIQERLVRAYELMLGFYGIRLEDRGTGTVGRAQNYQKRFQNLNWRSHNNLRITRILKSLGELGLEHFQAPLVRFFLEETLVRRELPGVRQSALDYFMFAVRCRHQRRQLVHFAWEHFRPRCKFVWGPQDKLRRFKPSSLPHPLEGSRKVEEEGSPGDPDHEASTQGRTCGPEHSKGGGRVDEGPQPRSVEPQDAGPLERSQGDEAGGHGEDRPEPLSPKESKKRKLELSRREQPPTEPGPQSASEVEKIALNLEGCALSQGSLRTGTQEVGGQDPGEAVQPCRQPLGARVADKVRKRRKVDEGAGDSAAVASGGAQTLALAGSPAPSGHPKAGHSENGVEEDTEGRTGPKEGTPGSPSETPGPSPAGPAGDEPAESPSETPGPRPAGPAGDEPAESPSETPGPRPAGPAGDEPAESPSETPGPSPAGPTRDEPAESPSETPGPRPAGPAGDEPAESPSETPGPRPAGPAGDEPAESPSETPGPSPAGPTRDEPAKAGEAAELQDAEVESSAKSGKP
# Chain of UniProt Q9UHQ1 (Q9UHQ1 whole entry, looked up): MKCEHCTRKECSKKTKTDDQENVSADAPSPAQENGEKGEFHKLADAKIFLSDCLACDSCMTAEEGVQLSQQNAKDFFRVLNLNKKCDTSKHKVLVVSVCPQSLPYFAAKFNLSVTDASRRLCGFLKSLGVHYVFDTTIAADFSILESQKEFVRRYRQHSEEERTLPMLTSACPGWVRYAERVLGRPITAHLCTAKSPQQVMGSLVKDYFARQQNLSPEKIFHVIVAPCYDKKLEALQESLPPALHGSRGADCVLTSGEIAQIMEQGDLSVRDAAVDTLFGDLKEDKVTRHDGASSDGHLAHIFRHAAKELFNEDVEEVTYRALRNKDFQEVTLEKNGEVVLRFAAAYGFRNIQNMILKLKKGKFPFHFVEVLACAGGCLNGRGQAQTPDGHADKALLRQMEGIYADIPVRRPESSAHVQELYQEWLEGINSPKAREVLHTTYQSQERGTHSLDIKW
# Chain of UniProt O94832 (O94832 whole entry, looked up): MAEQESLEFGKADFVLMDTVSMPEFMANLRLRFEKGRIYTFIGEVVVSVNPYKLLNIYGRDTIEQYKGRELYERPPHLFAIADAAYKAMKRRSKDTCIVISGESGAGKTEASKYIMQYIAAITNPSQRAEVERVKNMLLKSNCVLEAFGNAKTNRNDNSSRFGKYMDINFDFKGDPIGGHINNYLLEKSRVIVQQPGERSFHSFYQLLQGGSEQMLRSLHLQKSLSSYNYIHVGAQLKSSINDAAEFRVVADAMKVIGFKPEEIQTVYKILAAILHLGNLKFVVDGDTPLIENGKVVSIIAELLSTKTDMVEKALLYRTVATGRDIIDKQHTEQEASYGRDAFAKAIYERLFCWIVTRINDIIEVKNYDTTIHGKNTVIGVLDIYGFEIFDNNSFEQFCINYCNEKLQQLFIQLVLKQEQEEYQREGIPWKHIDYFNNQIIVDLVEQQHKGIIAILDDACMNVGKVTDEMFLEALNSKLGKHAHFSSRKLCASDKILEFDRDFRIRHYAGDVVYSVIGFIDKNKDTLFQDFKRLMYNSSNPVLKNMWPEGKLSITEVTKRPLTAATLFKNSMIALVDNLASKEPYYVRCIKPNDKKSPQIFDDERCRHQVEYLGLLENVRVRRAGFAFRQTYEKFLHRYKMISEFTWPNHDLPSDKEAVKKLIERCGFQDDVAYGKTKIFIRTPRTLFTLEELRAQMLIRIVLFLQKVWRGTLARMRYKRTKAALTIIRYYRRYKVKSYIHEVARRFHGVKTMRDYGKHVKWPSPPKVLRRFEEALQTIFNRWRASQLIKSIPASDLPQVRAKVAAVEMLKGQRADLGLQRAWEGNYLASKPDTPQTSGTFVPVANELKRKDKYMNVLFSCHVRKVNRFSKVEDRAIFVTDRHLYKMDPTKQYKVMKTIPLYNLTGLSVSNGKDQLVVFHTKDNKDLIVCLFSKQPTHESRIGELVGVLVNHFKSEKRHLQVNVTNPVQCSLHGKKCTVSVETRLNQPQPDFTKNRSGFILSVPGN
# Chain of UniProt Q99417 (Q99417 whole entry, looked up): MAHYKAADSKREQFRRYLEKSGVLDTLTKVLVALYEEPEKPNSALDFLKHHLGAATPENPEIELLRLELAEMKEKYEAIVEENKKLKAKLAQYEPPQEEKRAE
Target,log2 fold change [1],log2 fold change [2],log2 fold change [3],log2 fold change [4],log2 fold change [5],log2 fold change [6],log2 fold change [7],log2 fold change [8],log2 fold change [9],log2 fold change [10]
NEDD8 (UniProt Q15843),0.004,-0.073,0.027,0.103,-0.034,0.034,0.066,-0.038,-0.057,0.018
OGFR (UniProt Q9NZT2),-0.016,0.021,-0.022,-0.005,0.042,-0.004,0.04,0.02,-0.001,0.028
NUMBL (UniProt Q9Y6R0),0.038,-0.013,-0.041,-0.12,0.219,0.04,-0.06,-0.415 (active),-0.055,-0.046
MYO1D (UniProt O94832),0.002,-0.01,-0.036,-0.006,0.016,-0.031,-0.004,0.05,0,-0.042
MYCBP (UniProt Q99417),-0.034,0.041,0.019,0.055,-0.011,-0.058,-0.011,-0.038,-0.02,0.029
NBN (UniProt O60934),0.004,0.013,-0.019,0.037,0.03,0.011,0.005,0.046,-0.024,-0.015
MTMR6 (UniProt Q9Y217),-0.04,0.063,-0.036,-0.026,-0.076,-0.116,-0.024,0.086,-0.007,-0.032
NEBL (UniProt O76041),-0.024,0.019,0.089,0.032,-0.007,-0.045,0.008,-0.065,-0.018,-0.03
NAT1 (UniProt P18440),-0.005,-0.017,-0.058,-0.04,0.097,-0.1,-0.006,0.017,-0.018,-0.037
NARF (UniProt Q9UHQ1),-0.029,0.011,0.01,-0.031,0.014,-0.03,-0.062,0.017,-0.079,0.005
MSH2 (UniProt P43246),-0.005,-0.008,-0.038,-0.01,0.01,-0.08,0.004,0.046,0.016,-0.017

# — the supplement of paper PMC10849652
